Screening results as filed in PubChem BioAssay.
Only some compounds are listed: those with a hit (about 27% of all), similar ones and a draw of the others.
CYP2C19 activ: increases human CYP2C19 enzyme activity; 96,000 tested, under 10 active; AID 1025; activation factor at 5 µM; recombinant CYP2C19, luciferin-H EGE luminescence; active compounds read high; 0 = fully inhibited enzyme, 1 = untreated enzyme; P33261;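 active = activation factor of at least 2 at 5 µM in the primary screen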;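 also: 0 = wells with 2.5 mM tranylcypromine and 1 = vehicle-only wells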
CYP2C9 inhib: human CYP2C9 inhibition; inhibition, % at 5 µM; hit rate 20% among 96,000; P11712; CYP2C9 Supersomes, luciferin-H conversion, luminescence;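 active = blocking of liver enzyme CYP2C9 beyond about 50% at 5 µM, limit read from the data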
CYP2C19 inh: blocks human cytochrome P450 2C19; hit rate 21% among 96,000; P33261; CYP2C19 Supersomes, luciferin-H EGE luminescence, 30 min; inhibition, % at 5 µM;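 active = CYP2C19 inhibition above a set limit at 5 µM in the primary screen, cut at about 50% in these data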;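 also: plate controls were negative control wells for no effect and 2.5 mM tranylcypromine positive control for full effect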
Cav3 T inh: blocks human Cav3.2 T-type calcium channel. O95180. hit rate 4% among 100,000. Cav3.2-expressing cells, Fluo-4 calcium fluorescence FDSS; active compounds read low. B-score at 10 µM;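 active = single-dose well whose peak fluorescence ratio is a statistical outlier from its plate by either plate-standardised score or position-corrected B-score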
CYP2C9 activ: increases human cytochrome P450 2C9 activity. hit rate 1.4% among 96,000. P11712. AID 1024. activation factor at 5 µM. recombinant CYP2C9, luciferin-H conversion, luminescence; active compounds read high; factor 1 = untreated enzyme, 0 = blocked;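 active = activation factor of 2 or more for CYP2C9 at a 5 µM dose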;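 also: 0 = sulfaphenazole-blocked wells and 1 = vehicle-only wells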
* = called active by the depositor; . = not tested or not shown.

SMILES	CYP2C19 activ	CYP2C9 inhib	CYP2C19 inh	Cav3 T inh	CYP2C9 activ
Cc1ccc[n+](C(C)C(=O)Nc2ccc(C)c([N+](=O)[O-])c2)c1 (stereo not drawn)	1.1	-19.5	-14.7	0.215	1.2
CC(C)CCn1cnc2c(cnn2-c2ccc(Cl)cc2)c1=O	0.7	70.9*	31.6	-0.00829	0.3
N#C/C(=C\c1ccc[nH]1)Sc1nc2ccccc2s1	0.1	77.3*	91.7*	-1.32	0.2
Cc1ccc(NC(=O)C(=O)NC(C)C2COc3ccccc3O2)cc1 (stereo not drawn)	0.9	-2.5	5.4	0.732	1
CCOC(=O)CSC1=C(C#N)C(c2ccc3c(c2)OCO3)CC(=O)N1 (stereo not drawn)	0.7	5.5	31.7	1.11	0.9
COc1cc(OC)cc(-c2nnc(SCC(=O)N3CCCc4ccccc43)o2)c1	0.1	19.8	91.6*	-4.33*	0.8
Cn1c(SCC(=O)N2CCN(c3ccccc3)CC2)nnc1-c1ccccc1	1	3.9	1.0	-1.06	1
Cn1c(SCc2cccc(Cl)c2)nc(C(F)(F)F)cc1=O	0.7	10.9	25.7	-0.771	0.9
O=S(=O)(NCCCCCNS(=O)(=O)c1ccc(F)cc1)c1ccc(F)cc1	0.5	72.7*	54.5*	-5.75*	0.3
COc1cc(C)c(Br)cc1S(=O)(=O)NCc1ccccc1	0.3	-37.8	65.2*	0.251	1.4
CCC(C)C(NC(=O)C1CCC(C)CC1)C(=O)NCc1cccnc1 (stereo not drawn)	.	.	.	1.5	.
O=C(NCc1cn2ccccc2n1)c1ccc2c(c1)OCO2	1	11.1	2.4	0.615	0.9
COc1cccc(OCCNc2cc(N3CCCCC3)ccc2[N+](=O)[O-])c1	0.7	69.7*	26.5	-4.09*	0.3
c1ccc(OCCn2cnc3ccccc32)cc1	0.7	10.6	26.7	-0.742	0.9
Clc1ccc(NCc2nncn2-c2ccccc2)cc1	0	26.1	98.3*	0.0945	0.7
Cc1cc(NC(=O)CCC(=O)N(Cc2ccco2)C2(C(=O)NC3CCCCC3)CCN(C)CC2)no1	0.3	11.1	74.1*	0.95	0.9
Cc1cc(Cl)ccc1OCC(=O)N1CC(C)CC(C)C1 (stereo not drawn)	0	47.6	97.8*	-5.32*	0.5
CCO[C@@H]1OC(C(=O)O)=C[C@H](C2CC2)[C@H]1CCCO	.	.	.	0.231	.
CCOc1ccc(N2CC(C(=O)Nc3ccc(S(=O)(=O)N4CCOCC4)cc3)CC2=O)cc1 (stereo not drawn)	0.8	57.4*	21.6	-0.523	0.4
CC(C)[C@H](N)c1nnc(SCC(=O)c2ccc(Cl)cc2)o1	0	68.6*	99.0*	-0.0396	0.3
CCCc1nnc(NC(=O)CC(=O)Nc2ccccc2C(=O)O)s1	0.8	-12.1	15.5	0.598	1.1
COc1ccc(CCNC(=O)Cn2c(=O)cnc3ccccc32)cc1	0.6	7.3	39.0	-0.0656	0.9
O=[N+]([O-])c1ccc(N/N=C/c2c[nH]c3ccccc23)cc1	0.9	58.1*	13.6	-0.173	0.4
COc1cccc(C2(CSc3nnc(-c4cc(OC)c(OC)c(OC)c4)o3)OCCO2)c1	0.2	-17.2	83.6*	.	1.2
CC(C)CC(C(=O)Nc1oc(-c2ccco2)c(-c2ccco2)c1C#N)N1C(=O)c2ccccc2C1=O (stereo not drawn)	0.3	97.8*	69.4*	-1.15	0
SMILES	CYP2C19 activ	CYP2C9 inhib	CYP2C19 inh	Cav3 T inh	CYP2C9 activ
CC(C(=O)Nc1ncc2c(n1)CC(C)(C)CC2=O)N1C(=O)c2ccccc2C1=O (stereo not drawn)	1	3.8	1.7	0.424	1
Cc1cc(C)c(S(=O)(=O)c2ccccc2)c(OC(=O)c2ccc(Cl)cc2Cl)n1	1.1	-5.5	-7.7	1.48	1.1
COc1ccc(S(=O)(=O)N2CCCC(C(=O)NCc3ccco3)C2)cc1Cl (stereo not drawn)	0.7	-45.3	32.6	-0.266	1.5
O=C(Nc1ccccc1C(=O)O)c1cccc(NC(=O)c2ccc(Br)o2)c1	1	91.4*	1.8	0.0123	0.1
CC1CCc2c(sc3ncn4c(SCC(=O)NCc5ccco5)nnc4c23)C1 (stereo not drawn)	0.6	58.1*	36.2	-4.05	0.4
COC(=O)C1=C(C(=O)OC)[C@@H]2N(C)c3ccccc3[C@@]23C[C@@H](C(=O)OC)N(C(=O)c2ccc(Br)cc2)C3=N1	.	.	.	-3.41	.
Cc1cc(C)c(C#N)c(SCCS(=O)(=O)Cc2ccc(Cl)cc2)n1	0.6	7.8	36.4	-0.384	0.9
CCOC(=O)COc1c(C=O)cc(Br)cc1OC	0.4	-98.3	56.5*	0.516	2*
CC(C)CCn1c(N2CCN(c3cccc(Cl)c3)CC2)nc2c1c(=O)[nH]c(=O)n2C	.	.	.	-8.46*	.
O=C(NC1CCCc2ccccc21)C1CCN(S(=O)(=O)N2CCCCCC2)CC1 (stereo not drawn)	1	-15.1	-0.8	-0.706	1.2
Cc1ccc(S/C=C\C(=O)c2ccccc2)cc1	0.9	10.5	12.4	-1.27	0.9
CC(C)CC(NC(=O)C1CCC(C)CC1)C(=O)NCc1cccnc1 (stereo not drawn)	0.7	53.7*	29.7	-0.000137	0.5
CCN(CCO)c1ncnc2c1sc1nc(C(C)C)c3c(c12)CC(C)(C)OC3	0.8	75.5*	16.8	-0.101	0.2
Cc1ccc(NC(=O)Cn2cccc2)cc1C	0.5	22.4	47.0	0.456	0.8
O=C(Cc1cccs1)Nc1nc2c(s1)CCCC2	0.9	19.9	9.8	-0.0277	0.8
O=C(c1ccccc1NS(=O)(=O)c1cccc([N+](=O)[O-])c1)N1CCOCC1	1	1.1	-1.0	1.19	1
CC(NC(=O)CCC(=O)NC(C)C1COc2ccccc2O1)C1COc2ccccc2O1 (stereo not drawn)	0.6	38.5	42.0	-8.82*	0.6
COc1ccc(Oc2nc(C)cc(C)c2S(=O)(=O)c2ccc(C)cc2)cc1	0.7	33.8	30.9	.	0.7
CCC(C)N1C(=O)CCC1C(=O)NCc1ccc2c(c1)OCO2 (stereo not drawn)	1	0.4	0.4	-0.395	1
Cn1c(SCC(=O)Nc2cccc(Br)c2)nnc1-c1cc2ccccc2o1	0.7	41.4	33.7	-0.797	0.6
Cc1ccc(-c2noc(CN(C(=O)CCCCCN3C(=O)c4ccccc4C3=O)C(C)C)n2)cc1	0	90.9*	96.3*	-4.85*	0.1
O=C(Cc1ccc(Br)cc1)N1CCN(c2ccc(F)cc2)CC1	0	75.7*	96.7*	-1.42	0.2
COc1ccc(-c2noc(-c3ccccc3C(=O)N3CCOCC3)n2)cc1	0.9	41.8	5.2	-0.728	0.6
O=C(CSc1nnc(-c2ccccc2O)o1)N1CCc2ccccc2C1	0.4	33.2	63.2*	-1.58	0.7
CC1CCc2c(C(=O)NCCCN3CCOCC3)csc2C1 (stereo not drawn)	1	-6.2	-1.4	0.32	1.1
Brc1ccc(OCCCN2CCOCC2)cc1	0.2	2.7	78.0*	0.511	1
COc1ccc(C(=O)c2cnc3cc4c(cc3c2C)OCO4)cc1	0.1	64.9*	94.9*	0.0914	0.4
Cc1ccc(NC(=O)NCc2ccc3c(c2)OCO3)cc1	0.5	31.2	51.4*	-0.0351	0.7
CN1CCC(OC(=O)c2ccc(Br)cc2)CC1	.	.	.	0.494	.
CCCCC(CC)CNS(=O)(=O)c1ccc2c(c1)CCN2C(=O)CCC(=O)O (stereo not drawn)	1	18.2	-1.4	1.09	0.8
